# Source: PubChem BioAssay AID493191 (Broad Institute, 2011)
# In all, about 1,300 compounds went through this assay and about 330 (25%) were called active. No rule for the calls is given here. Not all results are given here. Potency and affinity values are given separately.
# Assay: MALME3 melanoma cell viability loss, dose response, orthogonal assay for MITF inhibitor project, CellTiter-Glo, cherry-picked (AID 493191)
# Settings: CellTiter-Glo luminescence, 24 h; series mostly up to 35 µM; activity change, negative = inhibition: at the top concentration
row,SMILES,"activity change, negative = inhibition"
1,C=CCn1c(C)cc(C(=O)CN2C(=O)c3ccccc3S2(=O)=O)c1C,8.23% (inactive)
2,Cn1c(/C=C/c2cccc([N+](=O)[O-])c2)c([N+](=O)[O-])c(=O)n(C)c1=O,-1.13% (inactive)
3,Nc1ccc(-c2cc3ccccc3c(=O)o2)cc1,-6.34% (inactive)
4,Cn1c(COc2ccccc2Br)nc2ccccc21,-8.31% (inactive)
5,O=C(CN1CCCCC1)Nc1scc2c1c(=O)oc1ccccc12,9.74% (inactive)
6,CCc1ccc(-c2cc(C(=O)Nn3cnnc3)c3ccccc3n2)cc1,-34.7% (inactive)
7,O=C(Nc1ccccc1N1CCOCC1)c1ccc([N+](=O)[O-])o1,-33% (inactive)
8,Cc1cn(CCC(=O)Nc2ccccc2N2CCOCC2)c2ccccc12,0.439% (inactive)
9,FC(F)(F)Oc1ccc(-c2cn3cccnc3n2)cc1,9.48% (inactive)
10,CCN(CCO)c1ccc(N=Nc2cc(C)[nH]n2)cc1,1.47% (inactive)
11,COc1cc(/C=C/C(=O)c2ccc3c(c2)OCCO3)cc(Br)c1OCC(=O)N(C)C,-25.1% (inactive)
12,COCc1cc(C)nc2sc(C(=O)Nc3ccc(OC)cc3)c(N)c12,18% (inactive)
13,Cc1ccccc1-c1nc(CN2CCC(C(=O)NCCCN3CCCC(C)C3)CC2)c(C)o1 (stereo not drawn),-24.7% (inactive)
14,Cc1cc(C)c2nc(N3CCC(C(=O)NCCCN4CC(C)CC(C)C4)CC3)sc2c1 (stereo not drawn),-1.77% (inactive)
15,COc1cc(-c2nnc(-c3ccco3)o2)ccc1OCc1ccccc1,2.69% (inactive)
16,COc1ccc(-c2nc(-c3ccccc3OC)no2)cc1OC,10.9% (inactive)
17,COc1ccc(-c2nc3n(c2C)Cc2ccccc2-3)cc1,-13.5% (inactive)
18,Cn1nnnc1Sc1ncnc2scc(-c3ccc[nH]3)c12,-24.7% (inactive)
19,S=c1[nH]nc(-c2ccco2)n1/N=C/C(Cl)=C/c1ccccc1,-8.95% (inactive)
20,O=C(Nc1ccccc1Cl)c1cc(=O)c2ccccc2o1,1.46% (inactive)
21,Cc1ccc2nc(-c3cccnc3)oc2c1,-3.42% (inactive)
22,O=C(Nc1ccc(-c2nc3ncccc3o2)cc1)c1ccc([N+](=O)[O-])o1,-49.7% (inactive)
23,Oc1cc(NCc2cccnc2)ccc1-c1nc2ccccc2o1,-0.708% (inactive)
24,CC(=NNC(=S)N1CCN(c2ccccn2)CC1)c1nccs1,-16.1% (inactive)
25,Oc1c(Cl)cc(Cl)cc1/C=N/Nc1ncc(Br)cn1,-18.3% (inactive)

row,SMILES,"activity change, negative = inhibition"
1,CC(C)(C)C1CCC(OC(=O)CN2CCCCC2)CC1 (stereo not drawn),-13.2% (inactive)
2,Cc1ccc(NC(=O)Nc2ccccc2)nc1,-5.49% (inactive)
3,COc1cc(C2C(C#N)=C(N)Oc3cc(N(C)C)ccc32)cc2c1OCO2 (stereo not drawn),11.2% (inactive)
4,Cc1ccc(/C=c2/sc3n(c2=O)CCCN=3)o1,0.622% (inactive)
5,O=C(Cn1cc(/C=C\[N+](=O)[O-])c2ccccc21)Nc1ccccc1,-28.1% (inactive)
6,Cc1cc(/C=C2\Sc3ccccc3N2C)cc(C)[n+]1CC1CCCO1 (stereo not drawn),-44.9% (inactive)
7,O=C(O)c1cccc(COc2ccccc2Cl)c1,-4.79% (inactive)
8,COc1cc(C(=O)N/N=C(\c2ccccc2)c2ccccn2)cc(OC)c1OC,-45.1% (inactive)
9,Cc1ccc2c(c1)COc1c3ccc(C(=O)O)cc3nn1-2,-23.7% (inactive)
10,CCOc1cc(/C=N/Nc2cccc(C(=O)O)c2)ccc1OC(=O)c1ccccc1,7.73% (inactive)
11,COc1cc(/C=N/NS(=O)(=O)c2ccc3ccccc3c2)ccc1OCc1ccc(C(=O)O)cc1,8.79% (inactive)
12,COc1cc(/C=N/NS(=O)(=O)c2ccc(C)cc2)ccc1OCc1cccc(C(=O)O)c1,19.6% (inactive)
13,CCOc1cc(/C=C2/NC(=S)NC2=O)ccc1OCc1ccc([N+](=O)[O-])cc1,-0.568% (inactive)
14,Cc1cc(/C(N)=N/OC(=O)c2ccc(Cl)cc2)no1,-16.9% (inactive)
15,CCCCN=C(C)c1c(O)c2ccccc2oc1=O,4.39% (inactive)
16,Cc1ccc(/C=N/Nc2ccc(C(=O)O)cc2)s1,-3.96% (inactive)
17,CC(C)(C)c1ccc(/C=N/Nc2ccc(C(=O)O)cc2)cc1,-11.8% (inactive)
18,Cc1csc(NC(=O)Cc2c(F)cccc2Cl)n1,-9% (inactive)
19,Cc1cc(C)n(CCC(=O)N/N=C/c2c(O)ccc3ccccc23)n1,-29.7% (inactive)
20,Cc1ccc(-n2[nH]c(=O)c(-c3ccccn3)c2C)cc1,-6.77% (inactive)
21,Cc1cccc(N(O)C(=O)Nc2cccc(Cl)c2)c1,1.36% (inactive)
22,COc1ccc(NCc2nc3ccccc3n2C)cc1,-16.2% (inactive)
23,Cn1c(COc2ccccc2)nc2ccccc21,-6.2% (inactive)
24,CCOC(=O)/C=c1\s/c(=C\c2ccc3cc(OC)ccc3c2)c(=O)n1CC(=O)NCC1CCCO1 (stereo not drawn),-15.3% (inactive)
25,O=C(COC(=O)CCN1C(=O)/C(=C\C=C\c2ccccc2)SC1=S)Nc1cc(F)ccc1F,8.66% (inactive)

row,SMILES,"activity change, negative = inhibition"
1,O=C(Nc1ccccn1)c1ccc(Br)s1,-6.52% (inactive)
2,N=c1n(CC(=O)c2ccc(Br)cc2)c2ccccc2n1Cc1ccccc1,-44.7% (inactive)
3,O=C(CCl)N1c2ccccc2SCC1c1ccccc1 (stereo not drawn),-6.94% (inactive)
4,COc1ccc(COC(=O)c2n[nH]c3ccccc23)cc1F,-0.544% (inactive)
5,CC(=O)N(\C=C/C=C/C=C1\Sc2ccccc2C1=O)c1ccccc1,-36% (inactive)
6,Nc1c(-c2ccc(Cl)cc2)nnn1-c1ccccc1,3.95% (inactive)
7,CCSc1nc2c(cnn2-c2ccccc2)c(=O)n1N,0.098% (inactive)
8,COc1cc2c(cc1OC)C(SC)=NC1(CCCC1)C2,-27.5% (inactive)
9,CN(C)c1ccc(/C=C(\C#N)c2ccccn2)cc1,-27.7% (inactive)
10,O=C(C[n+]1cccc2ccccc21)c1ccc([N+](=O)[O-])cc1,-4.13% (inactive)
11,N=c1n(CC(=O)c2ccc([N+](=O)[O-])cc2)c2ccccc2n1Cc1ccccc1Cl,-16.3% (inactive)
12,O=C(/C=C/NNC(=O)c1ccccc1)c1ccc([N+](=O)[O-])cc1,-24.7% (inactive)
13,Cc1ccccc1Cn1c(=N)n(CC(=O)c2ccc([N+](=O)[O-])cc2)c2ccccc21,-24.4% (inactive)
14,Cc1ccccc1C(=O)O/N=C(\N)c1ccc([N+](=O)[O-])cc1,-1.73% (inactive)
15,CCN1CCN(/C=N/c2nc3c(s2)CCCC3)CC1,-10.3% (inactive)
16,CC(Oc1cccc(Br)c1)C(=O)NNC(=O)c1ccccn1 (stereo not drawn),-14.8% (inactive)
17,Cc1cnn(C(=S)NCCc2ccccc2)c1,-12.5% (inactive)
18,O=C(Cn1cnc2c(oc3ccccc32)c1=O)c1ccccc1,-2.47% (inactive)
19,CCCCOC(=O)c1[nH]c(C)c(C(=O)OC)c1C,9.39% (inactive)
20,CCOC(=O)c1c(NC(C)=O)sc2c(OCC(O)CNC(C)(C)C)c(Br)ccc12 (stereo not drawn),-21.4% (inactive)
21,CC(/C=N/NC(=O)c1cc(-c2ccncc2)nc2ccccc12)=C\c1ccco1,-0.754% (inactive)
22,O=C(CCC1CCCN(C(=O)c2cc3ccccc3o2)C1)NCc1ccc(F)c(F)c1 (stereo not drawn),-4.04% (inactive)
23,COC(=O)[C@@H](C)NC(=O)c1ccc2oc(CCc3ccccc3)nc2c1,-2.28% (inactive)
